High-throughput results from PubChem BioAssay.
HEK293 viab: reduces viability of HEK-293 SNCA reporter cells | HEK-293-SNCA-luc viability, GF-AFC fluorescence, 24 h | Potency, µM (titrated, usually from 57.1 µM), usual class: cytotoxic | 0.12% of 150,000 active | AID 1671193; also: nearly all actives have a fitted effect of over 30% in size
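HEK-293-SNCA-luc cells (1500/well) plated 24 h, then exposed 24 h to a dilution series; GF-AFC added 30 min at 37C, fluorescence 405/540 nm; normalised to medium-only and DMSO wells, Hill fit.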
SNCA expr inh: reduces expression of the alpha-synuclein gene | HEK-293 SNCA-luciferase knock-in, luminescence, 24 h | Potency, µM (highest dose often 57.2 µM), actives largely listed as inhibitors | 0.17% of 140,000 active | AID 1671194; also: nearly all actives have a fitted effect of over 45% in size
KDM5B inh: KDM5B demethylase inhibition; Q9UGL1; KDM5B demethylase, FDH-coupled NADH fluorescence (FDH is formaldehyde dehydrogenase); Potency, µM (titrated, usually from 57.7 µM), actives largely listed as inhibitors; 2.6% of 220,000 active; AID 1347165; also: nearly all actives have a fitted effect of over 70% in size
Target sequence (Q9UGL1 whole entry, looked up): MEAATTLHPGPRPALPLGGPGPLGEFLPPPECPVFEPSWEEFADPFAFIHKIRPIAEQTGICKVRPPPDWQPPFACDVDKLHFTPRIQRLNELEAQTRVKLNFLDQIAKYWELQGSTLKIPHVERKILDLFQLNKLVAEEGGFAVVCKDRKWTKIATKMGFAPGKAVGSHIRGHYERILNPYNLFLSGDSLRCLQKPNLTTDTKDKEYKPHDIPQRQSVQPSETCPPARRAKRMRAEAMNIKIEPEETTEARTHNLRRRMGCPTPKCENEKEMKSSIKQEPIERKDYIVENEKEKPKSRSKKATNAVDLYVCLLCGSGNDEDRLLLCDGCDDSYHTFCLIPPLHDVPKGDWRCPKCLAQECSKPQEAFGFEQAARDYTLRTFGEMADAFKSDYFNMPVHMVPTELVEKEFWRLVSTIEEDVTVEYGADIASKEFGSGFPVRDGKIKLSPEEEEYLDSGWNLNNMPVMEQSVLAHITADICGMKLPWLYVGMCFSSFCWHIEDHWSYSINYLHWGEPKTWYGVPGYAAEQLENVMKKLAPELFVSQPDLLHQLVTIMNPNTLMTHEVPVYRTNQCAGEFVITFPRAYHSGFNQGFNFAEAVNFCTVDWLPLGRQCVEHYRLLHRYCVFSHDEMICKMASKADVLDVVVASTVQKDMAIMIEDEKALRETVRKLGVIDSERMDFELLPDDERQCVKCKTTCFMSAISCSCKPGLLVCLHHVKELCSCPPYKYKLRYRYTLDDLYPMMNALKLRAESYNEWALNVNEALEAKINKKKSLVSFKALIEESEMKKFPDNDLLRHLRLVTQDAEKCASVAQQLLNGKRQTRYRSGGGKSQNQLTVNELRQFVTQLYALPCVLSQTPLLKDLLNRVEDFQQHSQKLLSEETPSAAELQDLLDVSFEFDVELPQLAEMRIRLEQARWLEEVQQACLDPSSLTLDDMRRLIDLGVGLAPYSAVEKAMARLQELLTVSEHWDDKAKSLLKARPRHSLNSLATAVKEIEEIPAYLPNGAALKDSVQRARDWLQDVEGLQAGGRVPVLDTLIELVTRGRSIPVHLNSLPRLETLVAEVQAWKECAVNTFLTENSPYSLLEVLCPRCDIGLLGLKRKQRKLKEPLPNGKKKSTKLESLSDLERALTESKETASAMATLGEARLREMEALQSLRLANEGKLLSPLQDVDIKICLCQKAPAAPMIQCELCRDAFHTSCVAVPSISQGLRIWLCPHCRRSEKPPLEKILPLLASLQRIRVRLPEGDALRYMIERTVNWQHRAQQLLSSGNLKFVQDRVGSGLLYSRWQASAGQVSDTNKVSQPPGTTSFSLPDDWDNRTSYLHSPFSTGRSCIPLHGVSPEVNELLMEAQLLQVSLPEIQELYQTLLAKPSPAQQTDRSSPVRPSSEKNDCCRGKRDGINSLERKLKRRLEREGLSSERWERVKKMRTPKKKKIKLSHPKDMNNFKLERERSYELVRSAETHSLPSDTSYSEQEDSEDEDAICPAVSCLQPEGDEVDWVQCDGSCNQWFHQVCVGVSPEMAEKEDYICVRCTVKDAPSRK
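Coupled FDH/NAD⁺ fluorescence readout. KDM5BΔAP 200 nM final; compound titration, 10 min RT preincubation; substrate mix 12.5 µM H3K4me3, 25 µM 2-OG, 50 µM Fe(II), 100 µM ascorbate, 0.25 mM NAD⁺, 0.25 U/mL FDH; ΔRFU over 30 min.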
IP6K1 inhibitor: IP6K1 kinase inhibition | AID 1645851 | activity change, % (series mostly up to about 58 µM) | Q92551 | 0.81% of 140,000 active | IP6K1 kinase, ADP-Glo luminescence, 2 h; hits give low values; in the data active = activity change below about -25%
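ADP-Glo luminescence measures ADP made by human IP6K1 during a 2 h RT reaction with ATP/IP6 (mix at 1.3 mM/130 uM); top library doses 57.5 and 19.1 uM final.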
Hits are given with their value; 0 = inactive; ? = inconclusive; - = no result shown; ! = a repeat was not active; [ ] = remark or other dose. The list is not random: actives were taken first. Their share in the collection is about 2.9%. Unless noted, calls follow the shape of the dose curve; as a rule, active = well fitted curve in the direction sought with a large enough effect; inconclusive = small, poorly fitted or top-dose-only effect, or another doubt; inactive = no such curve, though single readings can be large; an effect the other way counts as inactive or inconclusive.

SMILES	HEK293 viab	SNCA expr inh	KDM5B inh	IP6K1 inhibitor
CCCOc1nccnc1NC1CCN(C(=O)C2CCCO2)CC1 (centres undefined)	0	0	25.1µM	0
O=C(CN1CCN(c2nc(-c3cccs3)nc3ccccc23)CC1)N1CCCC1	-	-	0	-
COC(=O)NC1CCN(c2nccc(Nc3ccccc3F)n2)CC1	0[12.5 µM]	0	-	0
Cn1c(=O)c2c(n3c4ccccc4nc13)NC(=O)CC2c1cccc(F)c1 (centres undefined)	0	0	?	0
CC(C)CNC(=O)c1ccc2c(c1)C1(CCN(C)C1)CN2CC1CC1 (centres undefined)	0	0	35.5µM	0
O=c1c2nc(Nc3cccnc3)ccc2ncn1-c1ccc(F)cc1F	0	0	0	0
CN(C)CCN(C)C(=O)c1ccc(-c2ncc3cnc(-c4ccccc4)cn23)cc1	0	0	32µM	0
COc1ccc(-c2cnc3[nH]cc(CC(=O)Nc4cccnc4)c3c2)cc1	0	0	40µM	0
Cc1cn2nc(C(=O)Nc3ccccc3F)cc2c(N(C)Cc2ccccc2)n1	0	0	22.4µM	0
COc1ccc(-c2ccc3ncc(Nc4cc(F)ccc4OC)n3n2)cn1	0	0	0	0
O=C(CCN1c2ccccc2Sc2ccccc21)N1CCCC(c2nc(C3CCOCC3)no2)C1 (centres undefined)	0	0	25µM	0
CN(C)C[C@@H]1CN(C2CCOCC2)C[C@H]1NC(=O)Cc1ccsc1	0	?	?	0
O=C(NCC(F)F)c1nc2sccn2c1Br	0	0	0	0
O=C(NCc1ccc(-c2cnc3c(Oc4ccccc4)nccn23)cc1)c1cccc(O)c1	0	0	?	0
COc1ccc(-c2ccnc(N[C@H]3CO[C@H]4[C@@H]3OC[C@H]4OCC(=O)N(C)C)n2)cc1	?	0	35.5µM	0
O=C(NCc1nnc2ccc(-c3ccccc3)nn12)c1ccccn1	0	0	28.2µM	0
CCCNC(=O)C(C)(C)Oc1nn(Cc2ccccc2)c2ccc(COC)cc12	0	0	32µM	0
CC(C)n1nc(OC(C)(C)C(=O)NC2CCOCC2)c2cc(CN3CCOCC3)ccc21	0	0	31.6µM	0
COc1ccc(CCC(=O)N[C@@H]2CN(c3ncccn3)C[C@H]2CO)cc1	0	0	22µM	0
Cc1cc(=O)n(CC(=O)Nc2ccc(C(C)C)cc2)c(N2CCc3ccccc3C2)n1	0	0	0	0
CCc1ccc(CN2CC3ON=C(C(=O)O)C3C2)cc1 (centres undefined)	0	0	112µM	0
CC[Si](C)(CC)COC(=O)CCC[N+](C)(C)C	-	-	0	-
O=C(NC1CC1)c1cc(Br)cn2ccnc12	0	0	40µM	0
O=C(NCc1cccc(Cl)c1)c1cccc2c1C(=O)N(C1CCCCC1)C2	-	-	0	-
CC1=C[C@@H](CNC(=O)c2cnccn2)[C@H](C(C)C)C[C@H]1Cc1nc2ccc(F)cc2[nH]1	?	0	?	0
SMILES	HEK293 viab	SNCA expr inh	KDM5B inh	IP6K1 inhibitor
Cc1cc(C)c(CNC(=O)c2cc(-c3cnn(C)c3C)cc3c2OCCN3C(C)C)c(=O)[nH]1	0	0	?	0
O=C(N[C@H](c1cccs1)C1CC(O)C1)c1ccc(N2CCOCC2)cc1 (some centres undefined)	0	0	0	0
CCN(Cc1ccncc1)C(=O)CCC[C@@H]1[C@H]2CCCN3CCC[C@@H](CN1C(C)=O)[C@@H]23	0	0	?	0
c1coc(-c2nc3ncccc3[nH]2)c1	0	0	32µM!	0
Fc1ccccc1CN1CCCC2(CCN(c3cnccn3)C2)C1 (centres undefined)	0	0	32µM	0
O=C1CN(Cc2ccc(-c3cccs3)cc2)CCN1c1ccc(Cl)nn1	0	?	79.4µM	0
COc1cccc(C(=O)NC2CCCN(Cc3ccc(-c4cccc(OC)c4)cc3)C2)c1 (centres undefined)	?	0	-	0
COc1cccc(-c2cc3c(=O)n(CCNC(=O)c4ccccc4Cl)ccn3n2)c1	0	0	0	0
Cc1c(-c2ccccc2F)[nH]c2ccc(CNC(=O)Cn3ccc(=O)[nH]c3=O)cc12	0	0	31.6µM	0
CCOC(=O)c1c(C)n(-c2ccccc2)c2ccc(OC(=O)c3ccccc3NC(=O)C(C)C)cc12	?	?	?	0
CCCNC(=O)N1CCCCCC1CN1CCCC1 (centres undefined)	0	?	25.1µM	0
COc1ccc(-n2c(=O)c(C(=O)NCc3cccc(OC)c3)nc3cccnc32)cc1	0	0	-	0
CNC(=O)c1cc(Br)cn2ccnc12	0	0	35µM	0
Cc1cc(-c2cc3c(nc2-c2ccccc2)nc(C(=O)NC2CCN(C)CC2)n3C)ccn1	0	0	32µM	0
CCC(CC)C(=O)NC[C@@H]1C=C(C)[C@H](Cc2nc3c(C)cccc3[nH]2)C[C@H]1C(C)C	14.1µM	?	0	0
O[C@]1(c2ccccc2)CCN(Cc2ccncc2)C[C@H]1N1CCCC1	0	0	6.3µM	0
COc1ccc(-c2cn(C)c(=O)n3cc(COc4ccnn4C)nc23)cc1OC	0	0	35µM	0
C=CCOc1ccc(/C=C/c2cc(C(=O)O)c3ccccc3n2)cc1OC	-	-	0	-
Cn1cnnc1SCc1coc(-c2cccc(Cl)c2)n1	-	-	0	-
CN(C)c1cccc(C(=O)NC2CCN(c3cc(-c4ccc(Cl)cc4)[nH]n3)CC2)c1	0	0	31.6µM	0
CC(C)c1ccc(/C=C(\C#N)C(=O)NC2CCCCC2)cc1	-	-	0	-
COCCCNC(=O)c1cccc2c1CCN2C(=O)Nc1cccc(C)c1	0	3.5µM	0	0
CN1CCN(c2cc(=O)c3ccnc(-c4ccccc4F)c3o2)CC1	0	0	35µM	0
Cc1c(-c2ccc(F)cc2)[nH]c2ccc(CNCc3cnn(C)c3)cc12	0	0	32µM	0
CCOC(=O)C1CCCN(C(=O)c2cn3cc(-c4ccccc4)sc3n2)C1 (centres undefined)	0	0	-	0
SMILES	HEK293 viab	SNCA expr inh	KDM5B inh	IP6K1 inhibitor
CCc1noc(-c2ccn3c(CNC(=O)CCc4ccc(OC)cc4)nnc3c2)n1	0	0	?	0
CCC1CCC(C(=O)Nc2ccc3ccccc3c2)CC1 (centres undefined)	-	-	0	-
COCCCNC(=O)c1ccc2c(c1)n(Cc1ccc(OC)cc1)c(=O)c1ccnn12	0	0	0	0
COc1cccc(-c2cc(C3CCN(C(=O)Nc4ccc(F)cc4F)CC3)[nH]n2)c1	0	0	0	0
O=C(Nc1cccc2[nH]ccc12)C(=O)N1CCCC1	-	-	0	-
Cc1noc(-c2ccn3c(CNC(=O)c4cccc5[nH]ccc45)nnc3c2)n1	0	0	25µM	0
Cn1nccc1C(O)c1cc2n(n1)CCN(C/C=C/c1ccccc1)C2 (centres undefined)	0	0	31.6µM	0
